About 83,000 compounds went through this panel and 20% of them were active in at least one assay; those are over-represented in the sample as a whole.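 Single-concentration screen, 48 h exposure, 96-well plates. Endpoint: percent growth. Below 10 = active.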 A number with no mark means an inactive call. The source made the active and inactive calls.
Test system: COLO 205 colon
Experiment: NCI-60 one-dose screen, 48 h (100 = growth as untreated, 0 = no growth, -100 = all killed)
Details: 10 µM unless noted

Structure (SMILES)	growth
COC(=O)[C@]12CC[C@@H](C)[C@H](C)[C@@H]1C1=CC[C@@H]3[C@@]4(C)C(C=O)=C[C@@](C)(COC(=O)c5ccco5)C4=CC[C@@]3(C)[C@]1(C)CC2	-55.8% (active)
Nc1n[nH]c2cc(F)c([C@@H]3Nc4c(F)cc5[nH]ncc5c4[C@H]4C5CCC(C5)[C@@H]34)cc12 (some centres not stated)	-8.08% (active)
CC1(c2ccccc2)NC(=O)N(NC(=O)CSc2nc(-c3cccs3)nc3ccccc23)C1=O (configuration not stated)	124%
CC(C)C(=O)Nc1n[nH]c2cc(-c3cccc(NS(=O)(=O)C4CC4)c3)ccc12	84.7%
COc1c(CCC[P+](c2ccccc2)(c2ccccc2)c2ccccc2)cc2c(c1OC)OCO2	-55.6% (active)
CN(C)CC1=NC2SC=C(c3ccccc3)C2C(=O)N1CC#N (configuration not stated)	130%
Cc1cc(C)c2c(-c3nnc(N)s3)cc(=O)oc2c1	116%
C[C@]12CC[C@@H]3c4cc(OC(F)F)c(O)cc4CC[C@H]3[C@@H]1CC[C@@H]2OS(N)(=O)=O	10.7%
NC(=S)Nc1cccc(O)c1	129%
O=C(Nc1ccc(-n2cc(-c3ccncc3)c(-c3ccc(Cl)c(O)c3)n2)cc1)N1CCOCC1	97.4%
COc1ccc(-c2cc(-c3cc(OC)c(OC)c(OC)c3)c(C#N)c(N3CCOCC3)n2)cc1O	97.2%
COC(=O)CCC1=C(C)C2=NC1=CC1=NC(=CC3=NC(=Cc4[nH]c(/c(=C(/C)O)c4C)=C2)C(C(C)=O)=C3C)C(C)=C1CCC(=O)OC	111%
COc1cccc(/C=C/C(=O)c2c(C)nc3ccccc3c2/C=C/c2ccc(C)cc2)c1OC	80.6%
COC1=C(OC)C(=O)C(OC)=C(OC)C1=O	113%
Cn1c(-c2c(N)n(Cc3ccc(C(F)(F)F)cc3)c3nc(C#N)c(C#N)nc23)nc2ccccc21	-89.7% (active)
COc1ccc(/C=N/C2=C(C#N)C(c3ccc(OC)cc3)c3ccc4ccccc4c3O2)cc1 (configuration not stated)	102%
O=[N+]([O-])c1ccc(C2CC(c3ccccc3)=Nc3ccccc3S2)cc1 (configuration not stated)	118%
COc1cccc(-c2nc3sccn3c2-c2ccnc(NCCNS(=O)(=O)c3cccc(F)c3)c2)c1	25.8%
Cc1ccc(NS(=O)(=O)c2ccc3c(c2)C2OCCC2C(c2ccc(C(=O)C(C)C)cc2)N3)cc1C (configuration not stated)	30.8%

Structure (SMILES)	growth
C=C(C)[C@@H]1CC=C2c3sc(-c4ccc(C)cc4)nc3C[C@@H](C)[C@]2(C)C1	108%
COc1ccc(C2=Nc3c(N)ncnc3NC(c3ccc4c(c3)OCO4)C2)cc1 (configuration not stated)	102%
Cc1cccc(Cc2cnc(NC(=O)c3ccc4nnsc4c3)s2)c1	94.8%
CC(=O)n1c(-c2ccc(Cl)cc2)nc2c(c1=O)C(c1ccc(Cl)cc1)c1sc3c(Cl)cccc3c1O2 (configuration not stated)	-55.9% (active)
C[C@H](NC(=O)[C@@H]1CSSC[C@@H](NC(=O)c2nc3ccccc3cc2O)C(=O)NCC(=O)N1C)c1ccccc1	-63.7% (active)
COc1cc(/C=N/n2c(CN3CCOCC3)nc3ccccc3c2=O)cc(OC)c1OC	106%
COc1ccc2c(c1)O/C(=C\c1cccc(OCC(=O)Nc3nc(C)c(C)s3)c1)C2=O	91.6%
O=c1c2c3c(sc2n2c(-c4cc(-c5ccccc5)nn4-c4ccccc4)nnc2n1Cc1ccccc1)CCCC3	86%
Cc1ccc(Cl)cc1NC(=O)c1cc2ccccc2cc1O	1.54% (active)
COc1ccc2[nH]c(O)c(/C=c3/cc4c(c(-c5ccc(F)c(OC)c5)n3)=Nc3ccccc3-4)c2c1	84.8%
Clc1cccc(Cl)c1C(Nc1nc2ccccc2s1)Nc1nc2ccccc2s1	114%
COC(=O)[C@H](CSC)N(C)C(=O)[C@@H]1CSSC[C@@H](NC(=O)c2nc3ccccc3cc2O)C(=O)NCC(=O)N1C	16%
N[C@@H](CCCCNCC(=O)O)C(=O)O	111%
CC/C=C1/C(=O)C=C[C@@H]1C/C=C\CCCC(=O)O	108%
CC(C)=C[C@@H]1c2c(c3ccccc3n(C)c2=O)O[C@H]2c3c(c4ccccc4n(C)c3=O)OC(C)(C)[C@@H]12	95.3%
N=C1CCC(=N)c2c1c(O)c1ccccc1c2O	114%
C(=N\Nc1ncc(-c2cc3cc4c(cc3o2)OCO4)s1)/c1ccco1	6.46% (active)
Cc1ccc2[nH]c(=O)c3c(c2c1)OC(N)=C(C#N)C31c2cc(Br)ccc2-c2ccc(Br)cc21	30.2%

Source: PubChem BioAssay (NCI)
